{
  "source": "PubChem BioAssay (NCI)",
  "note": "Compounds without any hit were thinned out: in the full panel of roughly 83,000, 20% have a hit.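 In brief: 96-well plates, 48 h treatment, single concentration, percent growth endpoint.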 Values without a mark were called inactive. Calls of active or inactive are those of the source.",
  "data": [
    {"system": "RPMI-8226 leukemia", "assay": "NCI-60 one-dose screen, 48 h (100 = growth as untreated, 0 = no growth, -100 = all killed)", "settings": "10 µM unless noted", "method": "Growth inhibition of the RPMI-8226 human tumor cell line is measured as a screen for anti-cancer activity. Cells are grown in 96 well plates and exposed to the test compound for 48 hours. Compounds are tested at a single concentration, which is 10^-5 M for most compounds. The reported endpoint is percent growth (GI% or GIPRCNT), where numbers from 0 - 100% represent growth inhibition, and numbers from -100% - 0 represent cell death. For example, a value of 40 represents 60% growth inhibition. A value of 0 means no net growth occurred over the course of the experiment. A value of -40 indicates 40% of cells at the beginning of the experiment died by the end of the experiment. A value of -100 means all cells are dead at the end of the experiment.\nNCI-60 Human Tumor Cell Lines Screen was performed using the standard one-dose NCI protocol, which is described in more detail at https://dtp.cancer.gov/discovery_development/nci-60/default.htm.\nCompounds with GIPRCNT values below 10 were considered active. Activity score was based on GIPRCNT using the following formula: […]\nScore is 0 for GIPRCNT values of 100 or above, 50 for GIPRCNT values of 0, and 100 for GIPRCNT values of -100.", "values": [
      {"smiles": "O=C(/C(=C/c1ccc([N+](=O)[O-])cc1)c1ccccc1)c1ccccc1", "growth": "-10.5% (active)"},
      {"smiles": "S=C1SCN(Cc2ccccc2)CN1Cc1ccco1", "growth": "37.5%"},
      {"smiles": "C=C(C)[C@H]1CC/C(C)=C/CC[C@]2(C)O[C@H]2CC/C(C=O)=C\\C1O", "note": "(stereo not given in full)", "growth": "-17.5% (active)"},
      {"smiles": "COc1cc(/C=C/C(=O)Nc2ccc3c(c2)/C(=C\\c2cccn2C)C(=O)N3)cc(OC)c1OC", "growth": "-17.8% (active)"},
      {"smiles": "CCCCN(CCCC)CCCOC(=O)c1ccc(N)cc1", "growth": "68%"},
      {"smiles": "C[C@]12CC[C@@H]3c4ccc(O)c([N+](=O)[O-])c4CC[C@H]3[C@@H]1CC[C@@H]2NS(=O)(=O)c1ccc(C(F)(F)F)cc1", "growth": "15.6%"},
      {"smiles": "CCN1C[C@@H](C)n2c(c(O)c3c(=O)n(Cc4ccc(F)c(Cl)c4)nc(C(=O)NC)c32)C1=O", "growth": "19.4%"},
      {"smiles": "CC(C)C(=O)Cc1cnccn1", "growth": "109%"},
      {"smiles": "COc1ccc(-c2nn(-c3cccc(Cl)c3)cc2C2CC(c3ccccc3)=NN2C(C)=O)cc1", "note": "(stereo not given)", "growth": "97.6%"},
      {"smiles": "CCN(CC)CCNc1ccc(Cl)cc1Cl", "growth": "109%"},
      {"smiles": "O=C(CCc1nnc2sc(Cc3ccccc3Cl)nn12)c1nc2ccccc2[nH]1", "growth": "94.7%"},
      {"smiles": "O=[N+]([O-])c1cnc(Sc2ccncn2)c([N+](=O)[O-])c1", "growth": "67.4%"},
      {"smiles": "CCCCCCCCCCCCNc1ncnc2[nH]ncc12", "growth": "63%"},
      {"smiles": "Fc1ccc(-c2nc(Nc3ccc(-c4nc5ccccc5[nH]4)cc3)nc(N3CCOCC3)n2)cc1", "growth": "-73.4% (active)"},
      {"smiles": "C[n+]1c2ccccc2c(Nc2ccc(N3CCCCC3)cc2)c2[nH]c3ccccc3c21", "growth": "-72.4% (active)"},
      {"smiles": "COc1ccc(-c2nc3sccn3c2-c2ccnc(S(C)(=O)=O)n2)cc1", "growth": "86.5%"},
      {"smiles": "O=C1/C(=C/c2ccc([N+](=O)[O-])o2)Oc2ccc(Cl)cc21", "growth": "-11.3% (active)"},
      {"smiles": "CCN(CC)CCCCNc1c2ccccc2[n+](C)c2c1[nH]c1ccccc12", "growth": "-42.6% (active)"},
      {"smiles": "O=C(Cn1ccnc1)NC(c1ccccc1)c1ccccc1", "growth": "108%"},
      {"smiles": "O=C1C(=O)c2ccc(Br)cc2-c2cc(Br)ccc21", "growth": "25.9%"},
      {"smiles": "COc1cccc2c1C(=O)c1c(O)c3c(c(O)c1C2=O)C[C@@](O)(/C(C)=N/NC(=O)c1cccc([N+](=O)[O-])c1)C[C@@H]3OC1CC(N)C(O)C(C)O1", "note": "(stereo not given in full)", "growth": "-55.6% (active)"},
      {"smiles": "CCN1C2=C(SC(=S)C1=C1SC(C(=O)OC)=C(C(=O)OC)S1)SC(=Nc1ccc(OC)cc1)C2=O", "growth": "-13.4% (active)"},
      {"smiles": "Cc1cc(N2CCOCC2)nc(N2CCOCC2)n1", "growth": "99.2%"},
      {"smiles": "O=C(Cc1ccccn1)C(F)(F)C(F)(F)C(F)(F)F", "growth": "100%"},
      {"smiles": "Cn1cc(-c2nc(-c3c[nH]c4ncc(F)cc34)cs2)c2cccnc21", "growth": "100%"},
      {"smiles": "COc1ccc(/C=C(\\C#N)c2ccccc2)cc1", "growth": "84.7%"},
      {"smiles": "NC(=O)N/N=C/c1ccc(Br)o1", "growth": "109%"},
      {"smiles": "COc1ccc2[nH]cc(/C=C3/C(=O)Nc4ccc(Cl)cc43)c2c1", "growth": "54%"},
      {"smiles": "CN(CC(=O)Nc1nc2ccccc2[nH]1)S(=O)(=O)c1ccc(Cl)cc1", "growth": "57.5%"},
      {"smiles": "Cc1c(C(N)=O)sc2ncn(CC(=O)Nc3ccc(Cl)cc3)c(=O)c12", "growth": "101%"},
      {"smiles": "COc1ncc(-c2ccc3nccc(C#CCN4CCN(S(C)(=O)=O)CC4)c3c2)cc1NS(=O)(=O)c1ccc(F)cc1F", "growth": "-30.1% (active)"},
      {"smiles": "NC(N)=N/N=C(/c1ccccc1)c1ccc(Cl)cc1", "growth": "172%"},
      {"smiles": "CN(C)c1cccc2c(S(=O)(=O)N[C@H]3CC[C@H]4[C@@H]5CCc6cc(O)ccc6[C@H]5CC[C@]34C)cccc12", "growth": "7.82% (active)"},
      {"smiles": "C=C(C)[C@@H]1C[C@H](O)Cc2cc(Cl)cc(Cl)c2N1", "growth": "116%"},
      {"smiles": "C[C@]12C[C@H](O)[C@H]3[C@@H](CCC4=CC(=O)CC[C@@]43C)[C@@H]1CC[C@@H]2C(=O)CO", "growth": "0.491% (active)"},
      {"smiles": "O=C(Oc1ccc[nH]c1=O)c1cccc(Cl)c1", "growth": "108%"},
      {"smiles": "COc1cc(/C=C/C(=O)N2CCN(C(=O)/C=C/c3ccccc3)CC2)cc(OC)c1OC", "growth": "95.5%"},
      {"smiles": "CCC(C)CC(CC)NCCN1CCN(C(CC)CC(C)CC)C1=S", "note": "(stereo not given)", "growth": "-46.2% (active)"},
      {"smiles": "CCCCOc1ccc(C(C)(C)c2ccc(OCCCC)cc2)cc1", "growth": "91%"},
      {"smiles": "Oc1ccccc1/C=N\\Nc1ccccc1", "growth": "43.7%"}
    ]}
  ]
}
